In test [1] the target is human Peripheral-type Benzodiazepine Receptor (PBR), TSPO (gene 706) (UniProt P30536). Description: NVS_MP_hPBR: NovaScreen (NVS) Membrane Protein Assay for human Peripheral-type Benzodiazepine Receptor (PBR) (AID 2283331).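 Also: hits reduce radioligand binding relative to DMSO baseline.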 The method, boiled down:
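Cell-free binding to human colonic membrane preparations measured by filter-based scintillation counting after 1 h. Compounds first run at 25 uM in duplicate, then concentration series for actives; signal loss against DMSO baseline.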

Test [2] deals with Voltage-gated inwardly rectifying potassium channel KCNH2 (Homo sapiens) (UniProt Q12809). Nature of the test: NVS_IC_hKhERGCh: NovaScreen (NVS) Ion Channel Assay for human Potassium Channel ERG (KhERGCh) (AID 2283333). Put shortly: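 Membranes from CHO cells expressing human ERG; displacement of radioligand measured by filtration and scintillation after 0.75 h. Single-concentration duplicate screen at 25 uM, then concentration-response for actives; DMSO baseline.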

In test [3] the test system is guinea pig Histamine Receptor (H2), gene 100729734. Nature of the test: NVS_GPCR_gH2: NovaScreen (NVS) G Protein-Coupled Receptor Assay for guinea pig Histamine Receptor (H2) (AID 2283342). Put shortly: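 Guinea pig striatal membrane preparation with specific radioligand; bound counts measured by filtration and scintillation 1 h post-dosing, DMSO as baseline. Chemicals passing a 25 uM duplicate screen were titrated to a 50 uM maximum.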

Test [4] concerns the target bovine Estrogen Receptor (ER), ESR1 (gene 407238) (UniProt P49884). Description: NVS_NR_bER: NovaScreen (NVS) Nuclear Receptor Binding Assay for bovine Estrogen Receptor (ER) (AID 2283345).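 Also: actives lower the bound radioligand count which means they displace the ER ligand.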 The method, boiled down:
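Displacement of a radioligand from estrogen receptor in bovine uterine membrane preparations; scintillation signal taken at 18 hours, DMSO as baseline. Single-concentration duplicates (25 uM) preceded concentration-response follow-up of actives.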

The target in test [5] is Estrogen receptor (Homo sapiens) (UniProt P03372). Description: NVS_NR_hER: NovaScreen (NVS) Nuclear Receptor Binding Assay for human Estrogen Receptor (ER) (AID 2283348). The method, boiled down:
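Cell-free MCF7-derived ER preparation, specific radioligand displaced by test compound, read by scintillation counting 18 h post-dosing. Duplicate single-point 25 uM screen, then concentration-response confirmation; DMSO baseline.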

Test [6] addresses human Serotonin, 5-Hydroxytryptamine Receptor 3 (5HT3), HTR3A (gene 3359) (UniProt P46098). Nature of the test: NVS_LGIC_h5HT3: NovaScreen (NVS) Ligand-Gated Ion Channel Assay for human Serotonin, 5-Hydroxytryptamine Receptor 3 (5HT3) (AID 2283325). The method, boiled down: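 Initially tested at 25 uM in duplicate, then up to 50 uM in concentration-response for actives, compounds competed with a radioligand for HEK293-derived human 5-HT3 receptor. Bound counts were measured by filtration and scintillation at 1 h; loss of signal versus DMSO.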

In test [7] the target is rat Gamma-Aminobutyric Acid Type A Receptor, Non-Selective (GABAR-NonSelective), Gabra1 (gene 29705) (UniProt P62813). Description: NVS_LGIC_rGABAR_NonSelective: NovaScreen (NVS) Ligand-Gated Ion Channel Assay for rat Gamma-Aminobutyric Acid Type A Receptor, Non-Selective (GABAR-NonSelective) (AID 2283326). The method, boiled down:
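Compounds were first screened in duplicate at 25 uM, with actives run as singleton concentration series (max 50 uM). Binding of a radioligand to rat whole-brain GABA-A preparation was measured by filtration and scintillation counting after 1 h, DMSO baseline.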

In test [8] the target is Small conductance calcium-activated potassium channel protein 1 (Rattus norvegicus) (UniProt P70606). Nature of the test: NVS_IC_rKCaCh: NovaScreen (NVS) Ion Channel Assay for rat Potassium Channel, Ca2+ Act., VI (KCaCh) (AID 2283336). The method, boiled down: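 Filter-based scintillation counting of radioligand bound to rat forebrain membrane preparations, measured 1 h after compound addition. Primary screen used 25 uM in duplicate, with concentration-response follow-up; signal decrease relative to DMSO marks activity.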

A short description of test [9]: NVS_IC_rCaBTZCHL: NovaScreen (NVS) Ion Channel Assay for Calcium Channel, Type L, Benzothiazepine Site (CaBTZCHL) (AID 2283337). Put shortly: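 Test chemicals were added to rat cortical membranes and incubated 1.5 h with a tritiated or iodinated radioligand for the benzothiazepine site. Bound ligand was separated by filtration and counted. Actives from the 25 uM duplicate screen were retested in concentration series.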

In test [10] the target is bovine Gamma-Aminobutyric Acid Type A Receptor Agonist (GABAR Agonist), GABRA1 (gene 780973) (UniProt P08219). Description: NVS_LGIC_bGABAR_Agonist: NovaScreen (NVS) Ligand-Gated Ion Channel Assay for bovine Gamma-Aminobutyric Acid Type A Receptor Agonist (GABAR Agonist) (AID 2283338). The method, boiled down:
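Radioligand binding to bovine cerebellar membranes in agonist format, read by filter-based scintillation counting after 1 h. Primary screen in duplicate at 25 uM, with actives followed in concentration series. Gain of signal versus DMSO.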

Test [11] has as its target rat Glycine Receptor, Strychnine-sensitive (GlyRStrySens), Glra1 (gene 25674) (UniProt P07727). Description: NVS_LGIC_rGlyRStrySens: NovaScreen (NVS) Ligand-Gated Ion Channel Assay for rat Glycine Receptor, Strychnine-sensitive (GlyRStrySens) (AID 2283341). Put shortly:
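Radioligand displacement on rat spinal cord membranes, 1 hr, filter scintillation read-out. Single-concentration duplicate screen at 25 uM; chemicals meeting threshold (e.g., 30% inhibition) rerun in concentration-response up to 50 uM. Loss of binding fitted versus DMSO.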

Test [12] concerns the target human Constitutive Androstane Receptor (CAR), NR1I3 (gene 9970) (UniProt Q14994). Nature of the test: NVS_NR_hCAR_Antagonist: NovaScreen (NVS) Nuclear Receptor Binding Assay for human Constitutive Androstane Receptor Antagonism (CAR) (AID 2283344). The method, boiled down: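 Single 25 uM duplicate primary screen, with concentration-series follow-up on actives. Cell-free binding format run in antagonist mode, TR-FRET signal taken 1 h post-dose; activity is signal loss relative to DMSO.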

Test [13] addresses rat Glutamate, NMDA Agonist Site (GluNMDA), Grin1 (gene 24408) (UniProt P35439). Description: NVS_LGIC_rGluNMDA_Agonist: NovaScreen (NVS) Ligand-Gated Ion Channel Assay for rat Glutamate, NMDA Agonist Site (GluNMDA) (AID 2283327). Put shortly: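 Radioligand displacement at the agonist site on rat forebrain membrane preparations, read by filter scintillation after 1 h. Chemicals were first run at 25 uM in duplicate; those passing threshold were titrated to a 50 uM maximum.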

Test [14] concerns the target rat Thyrotropin Releasing Hormone Receptor (TRH), Trhr (gene 25570) (UniProt Q01717). Nature of the test: NVS_GPCR_rTRH: NovaScreen (NVS) G Protein-Coupled Receptor Assay for rat Thyrotropin Releasing Hormone Receptor (TRH) (AID 2283329).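 Also: hit means lower bound tracer signal versus DMSO baseline.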 The method, boiled down: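 Competitive radioligand binding on rat forebrain membrane preparations, with filtration and scintillation readout after 4 h. Primary testing in duplicate at 25 uM; actives confirmed in concentration-response. DMSO defined baseline.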

Test [15] addresses chimpanzee Androgen Receptor (AR), AR (gene 747460) (UniProt O97775). Nature of the test: NVS_NR_cAR: NovaScreen (NVS) Nuclear Receptor Binding Assay for chimpanzee Androgen Receptor (AR) (AID 2283346).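 Also: radioligand displacement from AR measured by scintillation counting in a cell-free assay.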 Put shortly: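 Cell-free competition binding with insect-cell (Sf9/Sf21) extracted chimpanzee AR; scintillation signal from lysate at 72 h. Screened in duplicate at 25 uM, then concentration-response for actives; fitting relative to DMSO.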

Test [16] deals with rat Glutamate, AMPA Site (AMPA), Gria1 (gene 50592) (UniProt P19490). Description: NVS_LGIC_rAMPA: NovaScreen (NVS) Ligand-Gated Ion Channel Assay for rat Glutamate, AMPA Site (AMPA) (AID 2283324). Put shortly:
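Screening at 25 uM in duplicate preceded concentration series reaching 50 uM for qualifying compounds. Radioligand displacement on rat forebrain membranes, 1 h, filter-based scintillation readout; reduced binding relative to DMSO.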

Test [17] addresses rat Glutamate, MK-801 Agonist Site (GluNMDA_MK801), Grin1 (gene 24408) (UniProt P35439). Description: NVS_LGIC_rGluNMDA_MK801_Agonist: NovaScreen (NVS) Ligand-Gated Ion Channel Assay for rat Glutamate, MK-801 Agonist Site (GluNMDA_MK801) (AID 2283340). The method, boiled down: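 Rat forebrain membrane preparation; MK-801-site radioligand binding read by filtration and scintillation after 1.5 h. Single-point 25 uM duplicate screen, followed by singleton concentration series to 50 uM max; DMSO baseline.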

The next test has as its system NCBI gene 100848466. Description: NVS_NR_bPR: NovaScreen (NVS) Nuclear Receptor Binding Assay for bovine Progextron Receptor (PR) (AID 2283343).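 Also: actives lower bound radioligand signal below DMSO meaning displacement of the label.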 Put shortly: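 Competitive radioligand binding with membranes from bovine uterus, scintillation read-out at 18 h post-dose. Compounds first tested in duplicate at 25 uM, then actives in concentration series; loss-of-signal relative to DMSO.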

Molecules are shown by their SMILES. Records with an inconclusive call do not appear. Active and inactive are the calls of the source. The calls were made as follows: active = hit-call score of the fitted dose curve at least 0.9, where 1 is the maximum; inconclusive = response in the unintended direction; inactive = score below 0.9.

Sequence of rat Gamma-Aminobutyric Acid Type A Receptor, Non-Selective (GABAR-NonSelective), Gabra1 (gene 29705) (P62813 whole entry, looked up): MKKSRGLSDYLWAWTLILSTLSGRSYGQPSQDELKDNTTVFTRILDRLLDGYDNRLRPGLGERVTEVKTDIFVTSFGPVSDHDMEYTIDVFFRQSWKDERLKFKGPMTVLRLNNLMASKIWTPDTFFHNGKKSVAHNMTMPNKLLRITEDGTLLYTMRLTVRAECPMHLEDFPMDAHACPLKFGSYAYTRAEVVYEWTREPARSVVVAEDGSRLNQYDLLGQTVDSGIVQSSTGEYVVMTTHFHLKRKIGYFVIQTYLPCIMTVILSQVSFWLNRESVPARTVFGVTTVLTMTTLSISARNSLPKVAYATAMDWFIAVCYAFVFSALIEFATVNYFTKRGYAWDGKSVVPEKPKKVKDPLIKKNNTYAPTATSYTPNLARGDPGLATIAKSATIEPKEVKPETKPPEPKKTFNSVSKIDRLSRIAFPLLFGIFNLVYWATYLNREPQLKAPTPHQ
Sequence of Estrogen receptor (Homo sapiens) (P03372 whole entry, looked up): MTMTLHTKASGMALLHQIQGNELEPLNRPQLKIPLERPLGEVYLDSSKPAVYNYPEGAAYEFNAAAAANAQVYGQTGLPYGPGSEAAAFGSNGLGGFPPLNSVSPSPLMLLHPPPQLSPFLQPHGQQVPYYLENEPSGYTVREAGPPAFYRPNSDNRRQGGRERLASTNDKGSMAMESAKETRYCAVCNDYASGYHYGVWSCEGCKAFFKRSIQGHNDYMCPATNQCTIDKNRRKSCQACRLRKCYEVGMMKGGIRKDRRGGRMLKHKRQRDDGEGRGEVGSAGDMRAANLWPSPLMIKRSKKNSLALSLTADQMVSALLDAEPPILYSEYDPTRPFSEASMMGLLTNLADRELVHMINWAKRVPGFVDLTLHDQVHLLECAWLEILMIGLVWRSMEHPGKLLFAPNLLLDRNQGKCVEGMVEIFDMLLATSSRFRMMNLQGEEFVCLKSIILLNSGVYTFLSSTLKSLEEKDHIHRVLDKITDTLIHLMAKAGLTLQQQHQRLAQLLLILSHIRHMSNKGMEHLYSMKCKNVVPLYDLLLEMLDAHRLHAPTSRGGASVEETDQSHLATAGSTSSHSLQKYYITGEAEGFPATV
Sequence of human Peripheral-type Benzodiazepine Receptor (PBR), TSPO (gene 706) (P30536 whole entry, looked up): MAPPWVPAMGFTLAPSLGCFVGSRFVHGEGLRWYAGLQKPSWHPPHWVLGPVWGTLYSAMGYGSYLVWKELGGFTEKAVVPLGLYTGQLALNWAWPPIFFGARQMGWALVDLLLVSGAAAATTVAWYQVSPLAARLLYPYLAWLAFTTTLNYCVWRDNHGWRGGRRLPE
Sequence of bovine Estrogen Receptor (ER), ESR1 (gene 407238) (P49884 whole entry, looked up): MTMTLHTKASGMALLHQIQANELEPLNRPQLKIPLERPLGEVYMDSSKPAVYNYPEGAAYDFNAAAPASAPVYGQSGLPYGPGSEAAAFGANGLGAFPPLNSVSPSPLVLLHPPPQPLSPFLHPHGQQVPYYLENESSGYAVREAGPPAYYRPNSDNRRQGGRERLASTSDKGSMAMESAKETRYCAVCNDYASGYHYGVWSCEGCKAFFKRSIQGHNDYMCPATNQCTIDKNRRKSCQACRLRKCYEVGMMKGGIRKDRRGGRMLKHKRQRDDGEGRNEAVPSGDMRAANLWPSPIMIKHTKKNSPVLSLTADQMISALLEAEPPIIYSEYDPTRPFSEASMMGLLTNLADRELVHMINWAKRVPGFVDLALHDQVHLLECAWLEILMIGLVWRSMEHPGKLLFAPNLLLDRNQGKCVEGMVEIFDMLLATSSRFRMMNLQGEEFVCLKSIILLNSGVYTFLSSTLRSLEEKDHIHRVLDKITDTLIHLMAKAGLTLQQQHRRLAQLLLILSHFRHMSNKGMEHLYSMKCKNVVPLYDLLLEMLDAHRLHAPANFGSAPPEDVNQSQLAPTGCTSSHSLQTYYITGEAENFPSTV
Sequence of human Serotonin, 5-Hydroxytryptamine Receptor 3 (5HT3), HTR3A (gene 3359) (P46098 whole entry, looked up): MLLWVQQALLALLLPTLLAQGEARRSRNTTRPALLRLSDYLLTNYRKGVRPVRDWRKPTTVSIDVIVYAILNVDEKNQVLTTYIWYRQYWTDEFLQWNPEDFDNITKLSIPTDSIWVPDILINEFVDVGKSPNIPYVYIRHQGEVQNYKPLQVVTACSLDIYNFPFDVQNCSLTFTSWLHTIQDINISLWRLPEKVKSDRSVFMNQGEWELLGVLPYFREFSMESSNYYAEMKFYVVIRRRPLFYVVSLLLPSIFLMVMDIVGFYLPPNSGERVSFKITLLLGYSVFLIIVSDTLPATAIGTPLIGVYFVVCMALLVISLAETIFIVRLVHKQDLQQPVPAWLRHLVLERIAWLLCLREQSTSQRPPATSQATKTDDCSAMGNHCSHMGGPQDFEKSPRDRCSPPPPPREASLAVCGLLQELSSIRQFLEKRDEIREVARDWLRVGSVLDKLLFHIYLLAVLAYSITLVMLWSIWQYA
Sequence of Voltage-gated inwardly rectifying potassium channel KCNH2 (Homo sapiens) (Q12809 whole entry, looked up): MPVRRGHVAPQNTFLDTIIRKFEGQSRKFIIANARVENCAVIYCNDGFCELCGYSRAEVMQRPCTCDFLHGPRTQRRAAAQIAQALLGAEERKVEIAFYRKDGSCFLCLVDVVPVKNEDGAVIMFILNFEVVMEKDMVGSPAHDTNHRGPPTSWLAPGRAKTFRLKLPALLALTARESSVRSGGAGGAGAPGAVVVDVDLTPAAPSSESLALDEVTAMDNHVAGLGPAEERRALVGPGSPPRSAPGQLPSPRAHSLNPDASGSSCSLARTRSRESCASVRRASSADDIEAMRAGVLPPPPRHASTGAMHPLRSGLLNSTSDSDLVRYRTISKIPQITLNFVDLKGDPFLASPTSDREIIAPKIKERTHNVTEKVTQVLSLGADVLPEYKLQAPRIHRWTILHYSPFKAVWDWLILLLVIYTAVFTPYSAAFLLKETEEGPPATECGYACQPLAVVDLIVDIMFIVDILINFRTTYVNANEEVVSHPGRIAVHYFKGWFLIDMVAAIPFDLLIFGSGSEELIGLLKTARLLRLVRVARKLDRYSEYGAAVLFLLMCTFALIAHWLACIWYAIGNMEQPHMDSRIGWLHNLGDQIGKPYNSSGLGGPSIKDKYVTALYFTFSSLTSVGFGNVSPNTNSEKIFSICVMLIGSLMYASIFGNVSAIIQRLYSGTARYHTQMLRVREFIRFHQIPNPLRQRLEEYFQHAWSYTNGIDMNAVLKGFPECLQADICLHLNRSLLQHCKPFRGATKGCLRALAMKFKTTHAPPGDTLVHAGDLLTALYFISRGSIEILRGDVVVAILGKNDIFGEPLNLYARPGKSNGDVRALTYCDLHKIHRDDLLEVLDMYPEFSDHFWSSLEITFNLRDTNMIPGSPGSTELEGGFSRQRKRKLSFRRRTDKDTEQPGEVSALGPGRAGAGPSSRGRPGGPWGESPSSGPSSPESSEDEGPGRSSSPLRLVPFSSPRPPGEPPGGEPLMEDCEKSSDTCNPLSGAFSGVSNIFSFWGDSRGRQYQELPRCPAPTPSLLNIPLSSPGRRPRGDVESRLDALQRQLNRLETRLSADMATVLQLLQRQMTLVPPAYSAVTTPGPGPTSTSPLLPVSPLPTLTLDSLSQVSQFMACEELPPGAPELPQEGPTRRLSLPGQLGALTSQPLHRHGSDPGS
Sequence of rat Glutamate, AMPA Site (AMPA), Gria1 (gene 50592) (P19490 whole entry, looked up): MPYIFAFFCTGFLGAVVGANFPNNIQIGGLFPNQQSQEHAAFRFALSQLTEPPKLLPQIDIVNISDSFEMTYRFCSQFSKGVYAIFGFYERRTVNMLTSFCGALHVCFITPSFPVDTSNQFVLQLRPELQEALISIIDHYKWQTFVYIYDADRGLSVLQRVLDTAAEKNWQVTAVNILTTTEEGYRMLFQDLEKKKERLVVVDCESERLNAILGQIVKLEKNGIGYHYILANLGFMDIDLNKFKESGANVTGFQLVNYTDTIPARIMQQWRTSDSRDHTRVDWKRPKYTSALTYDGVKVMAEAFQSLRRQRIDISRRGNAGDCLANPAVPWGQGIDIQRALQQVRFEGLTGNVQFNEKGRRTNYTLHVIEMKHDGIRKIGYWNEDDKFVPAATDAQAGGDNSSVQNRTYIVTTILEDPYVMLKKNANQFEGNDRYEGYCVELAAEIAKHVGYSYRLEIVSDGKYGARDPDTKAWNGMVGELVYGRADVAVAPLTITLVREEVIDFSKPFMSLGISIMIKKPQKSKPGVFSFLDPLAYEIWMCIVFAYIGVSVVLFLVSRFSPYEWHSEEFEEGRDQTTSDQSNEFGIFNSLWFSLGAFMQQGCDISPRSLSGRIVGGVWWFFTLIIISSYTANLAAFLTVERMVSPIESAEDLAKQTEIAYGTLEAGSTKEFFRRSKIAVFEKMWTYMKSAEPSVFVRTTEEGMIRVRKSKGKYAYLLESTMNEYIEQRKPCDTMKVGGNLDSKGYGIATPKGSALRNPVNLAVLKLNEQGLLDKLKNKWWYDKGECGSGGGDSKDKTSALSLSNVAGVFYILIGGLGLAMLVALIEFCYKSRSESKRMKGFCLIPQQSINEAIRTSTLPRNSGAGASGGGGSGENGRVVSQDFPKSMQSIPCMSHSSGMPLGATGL
Sequence of rat Glycine Receptor, Strychnine-sensitive (GlyRStrySens), Glra1 (gene 25674) (P07727 whole entry, looked up): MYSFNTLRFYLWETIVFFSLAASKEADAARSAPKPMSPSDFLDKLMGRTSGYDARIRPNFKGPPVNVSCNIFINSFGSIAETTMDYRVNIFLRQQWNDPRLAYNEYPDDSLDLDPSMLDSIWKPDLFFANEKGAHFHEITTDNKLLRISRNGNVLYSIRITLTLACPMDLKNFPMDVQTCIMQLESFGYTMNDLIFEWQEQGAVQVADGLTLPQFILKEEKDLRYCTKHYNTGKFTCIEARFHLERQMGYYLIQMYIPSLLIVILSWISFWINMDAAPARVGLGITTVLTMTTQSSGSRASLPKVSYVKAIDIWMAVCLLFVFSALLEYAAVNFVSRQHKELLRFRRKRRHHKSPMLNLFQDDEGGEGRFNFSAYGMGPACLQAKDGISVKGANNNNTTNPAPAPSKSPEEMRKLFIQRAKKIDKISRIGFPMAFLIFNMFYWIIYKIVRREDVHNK

On to `Nc1ccc(Nc2ccccc2)cc1`, for which the AC50 in test [1] is 11.2 µM (active). Further, the outcome in test [2], in [3], in test [4] and in test [5] was inactive.

For the molecule `COc1cccc(-c2ccc(/C=C\CN3CCCCCC3)cc2Cl)c1`, the molecule was called inactive in test [6], in test [7], in [8], in [11], in test [12] and in [4]. Further, the call in test [5] was inactive. Moreover, the half-maximal activity concentration (AC50) in test [1] is 7.83 µM (active); in test [2] it was 5.95 µM (active); in test [9] it was 0.665 µM (active); in test [10], 10.5 µM (active); in [3] it was 12.3 µM (active).

In the case of `COc1ccc(-n2nc(C(F)F)cc2-c2ccc(S(C)=O)cc2)cc1` (centres undefined), the molecule was called inactive in test [13], in [14] and in test [11]. For the same molecule, the AC50 in [3] was 25 µM (active).

Regarding `CC(C)=CCC/C(C)=C\CO`, the call in [6], in test [12] and in test [15] was inactive.

With `COCCOc1cc2cc(C(=O)NC3CCN(C(C)C)CC3)n(CC(=O)Nc3ccc(Cl)cn3)c2cn1`, the call in test [7] was inactive. For the same molecule, the concentration at half-maximal activity (AC50) is 5.21 µM (active) in test [9] and 12.8 µM (active) in [3].

In the case of `CCn1nc(Cc2ccccc2)cc1C1CCN(C[C@H]2C[C@H](N(C)[C@@H](C(=O)O)C(C)C)C[C@@H]2c2cccc(F)c2)CC1`, the AC50 in test [1] is 8.22 µM (active); in test [9], 16.2 µM (active); in test [3], 11.4 µM (active).

As for `CC(C)CCO`, the half-maximal activity concentration (AC50) in test [1] was 15.8 µM (active).

For `CC(C)=CCCC(C)=CC=O`, the result in test [16] and in [5] was inactive.

As for `O=C(OC[C@H]1O[C@@H](OC(=O)c2cc(O)c(O)c(OC(=O)c3cc(O)c(O)c(O)c3)c2)[C@H](OC(=O)c2cc(O)c(O)c(OC(=O)c3cc(O)c(O)c(O)c3)c2)[C@@H](OC(=O)c2cc(O)c(O)c(OC(=O)c3cc(O)c(O)c(O)c3)c2)[C@@H]1OC(=O)c1cc(O)c(O)c(OC(=O)c2cc(O)c(O)c(O)c2)c1)c1cc(O)c(O)c(OC(=O)c2cc(O)c(O)c(O)c2)c1`, the concentration at half-maximal activity (AC50) was 9.44 µM (active) in test [16], 5.11 µM (active) in test [1] and 0.472 µM (active) in test [15].

As to `Fc1ccccc1[C@@H](F)COC1CCC(Nc2ncnc3[nH]ncc23)CC1` (some centres undefined), in test [13], the half-maximal activity concentration (AC50) was 0.616 µM (active). In addition, the result in test [17] and in test [3] was inactive.

For `CCOC(=O)c1ccc(C2CCC(NC[C@H](O)COc3ccc(O)c(NS(C)(=O)=O)c3)CC2)cc1` (some centres undefined), the concentration at half-maximal activity (AC50) in [7] is 4.64 µM (active); in [2], 10.1 µM (active); in test [9], 7.7 µM (active); in test [3], 9.42 µM (active).

Turning to `CCN(C(=O)c1cc(C)cc(OC[C@H](C)Nc2ccncc2)c1)C(C)C`, the concentration at half-maximal activity (AC50) in test [7] was 1.13 µM (active); in test [1], 12.5 µM (active); in test [9], 6.56 µM (active); in test [3], 16.9 µM (active).

`CC(=O)OCCC(C)C`: in test [16], the call was inactive.

`O=C(O)CC(O)C(=O)O` (centres undefined): the result in test [16], in [8] and in test [3] was inactive.

Consider `C=CCCCCCCCCC(=O)O`, for which the result in [6], in [4] and in test [5] was inactive.

In the case of `CCc1cc(SCc2sc(-c3ccc(C(F)(F)F)cc3)nc2CN2CCN(c3ccc(OC)cc3)CC2)ccc1OCC(=O)O`, the call in [1] and in test [17] was inactive. The half-maximal activity concentration (AC50) was 17.7 µM (active) in [3], 40.3 µM (active) in the test on NCBI gene 100848466 and 29 µM (active) in [15].

Regarding `CC(C)(O)c1coc(S(=O)(=O)NC(=O)Nc2c3c(cc4c2CCC4)CCC3)c1`, the molecule was called inactive in [1].

As for `Cn1c(=O)cc(Oc2ccc(F)cc2F)c2cnc(NCC(C)(C)O)nc21`, the molecule was called inactive in [16] and in test [5].

For the molecule `CNCc1ccc(NC(=O)c2c[nH]c3c2C(=O)CCC3)cc1`, the outcome in test [16] and in test [7] was inactive.

The values above are taken from PubChem BioAssay (EPA / NIEHS).
